Source: PubChem BioAssay (NCATS)
A number with no mark means an inactive call. Activity calls are given as the source filed them. Calls come from the whole dose curve; as a rule, active = well fitted curve in the direction sought with a large enough effect; inconclusive = small, poorly fitted or top-dose-only effect, or another doubt; inactive = no such curve, though single readings can be large or run the other way.

molecular target: Hexokinase-4 (Homo sapiens) + Glucokinase regulatory protein (Homo sapiens) (UniProt P35557+Q14397); experiment: qHTS assay for inhibitors of recombinant human GCK-GKRP interaction: HTRF assay (AID 743207); conditions: recombinant GCK-GKRP HTRF binding, 60 min, with sorbitol-6-phosphate; series mostly up to 57.5 µM; activity change, negative = inhibition: at the top concentration;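 note: 0% = DMSO with GCK present and -100% = DMSO wells lacking GCK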
Sequence (P35557 whole entry, looked up): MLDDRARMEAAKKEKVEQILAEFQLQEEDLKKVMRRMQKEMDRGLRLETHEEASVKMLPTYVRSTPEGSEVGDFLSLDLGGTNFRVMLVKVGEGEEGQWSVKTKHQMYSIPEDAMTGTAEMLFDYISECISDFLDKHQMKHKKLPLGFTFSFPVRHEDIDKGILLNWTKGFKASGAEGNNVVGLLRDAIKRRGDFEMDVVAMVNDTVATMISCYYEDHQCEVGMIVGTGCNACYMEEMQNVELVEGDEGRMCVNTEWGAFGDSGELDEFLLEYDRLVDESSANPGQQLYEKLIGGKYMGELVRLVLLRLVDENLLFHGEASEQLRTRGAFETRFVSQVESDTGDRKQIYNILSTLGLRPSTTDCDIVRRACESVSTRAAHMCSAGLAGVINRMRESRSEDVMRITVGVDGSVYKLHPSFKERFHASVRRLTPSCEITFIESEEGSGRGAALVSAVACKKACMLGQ
Sequence (Q14397 whole entry, looked up): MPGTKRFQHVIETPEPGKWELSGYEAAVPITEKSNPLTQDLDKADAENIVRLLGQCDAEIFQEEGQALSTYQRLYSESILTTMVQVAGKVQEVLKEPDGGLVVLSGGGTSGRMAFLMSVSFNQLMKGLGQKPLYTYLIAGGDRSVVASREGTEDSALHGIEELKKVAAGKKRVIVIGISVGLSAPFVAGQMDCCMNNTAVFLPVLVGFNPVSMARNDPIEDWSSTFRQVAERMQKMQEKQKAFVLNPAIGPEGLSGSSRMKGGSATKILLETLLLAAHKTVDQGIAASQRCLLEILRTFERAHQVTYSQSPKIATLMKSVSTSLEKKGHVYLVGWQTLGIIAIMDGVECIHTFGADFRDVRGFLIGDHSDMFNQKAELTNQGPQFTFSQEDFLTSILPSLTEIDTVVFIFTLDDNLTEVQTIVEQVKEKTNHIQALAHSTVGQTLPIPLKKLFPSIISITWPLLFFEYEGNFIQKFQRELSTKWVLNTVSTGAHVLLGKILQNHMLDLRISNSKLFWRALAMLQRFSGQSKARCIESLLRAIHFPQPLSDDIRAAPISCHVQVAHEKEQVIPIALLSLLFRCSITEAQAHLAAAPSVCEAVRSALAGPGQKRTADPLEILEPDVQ
From the text: Glucokinase (GCK) is a glucose sensor in hepatocytes and pancreatic beta-cells. Hepatic GCK is regulated by glucokinase regulatory protein (GKRP), which is predominantly localized to the liver. GKRP binds to GCK inhibiting its activity in the fasting state while in the presence of glucose the GKRP is displaced. There is an additional layer of regulation by fructose 1-phosphate and fructose 6-phosphate, which inhibit and enhance the GCK-GKRP interaction, respectively. GCK plays a role in glucose homeostasis and there is an interest in the development of strategies to activate GCK to lower blood glucose levels in type 2 diabetes. To date the majority of effort has focused on direct activation of GCK and the assays developed herein look to activate GCK by inhibiting its binding to GKRP. A compound that inhibits the interaction of GCK with GKRP could be important for the treatment of diabetes and can also be used as a tool compound to further elucidate GCK-GKRP biology. To that end, we have developed an HTS biochemical assay using HTRF technology for to interrogate the GCK-GKRP interaction. This assay was screened against a small compound library to look for modulators of activity.
3 uL of 5 nM GST-GCK and 5 nM FLAG-GKRP proteins with 2 uM S6P (columns 1-2, 4-48; Millipore, Billerica, MA) are dispensed into Greiner, white solid-bottom 1536-well assay plates; columns 3 receive buffer without GCK as a control for maximum inhibition. Buffer contains 2 mM MgCl2, 25 mM KCl, 25 mM Hepes, 1 mM DTT, 0.1% Tween 20 and 0.025% BSA and the pH was adjusted to 7.1. Compounds (23 nL) are then transferred via Kalypsys pin tool equipped with 1536-pin array (10 nL slotted pins, V&P Scientific, San Diego, CA). The library compounds are in columns 5-48 and columns 1-4 serve as controls with DMSO in columns 1 and 3 and 26 mM 1:1.5 fold serial of gluckokinase activator (GKA-EMD) in column 2 and 26 mM of the glucokinase activator (GKA-EMD) in column 4. Following addition of compound, 1 uL of detection antibodies (anti-Flag XL 665 and anti-GST K in reconstitution buffer from Cisbio, Bedford, MA; 0.7 ng/well and 0.0945 ng/well, respectively) is added, and the mixture is allowed to equilibrate for 60 minutes at room temperature. Data are normalized to DMSO-treated control columns with (maximum signal) and without (minimum signal) enzyme. Plates were read on an Envision plate reader (PerkinElmer, Shelton, CT, USA) with excitation at 320 nm and dual-wavelength detection at the Fret donor wavelength (615 nm) and the FRET acceptor wavelength (665 nm).

Compound | activity change, negative = inhibition | outcome
CCCCC1C(=O)N(c2ccccc2)N(c2ccccc2)C1=O | -2.79% | –
CCN1CCC[C@H]1CNC(=O)c1cc(S(N)(=O)=O)ccc1OC | 9.12% | –
O=C(NCCN1CCOCC1)c1ccc(Cl)cc1 | -14.2% | –
O=c1cc(-c2ccc(O)cc2)oc2cc(O)cc(O)c12 | -5.01% | –
CC(C)OC(=O)C(C)(C)Oc1ccc(C(=O)c2ccc(Cl)cc2)cc1 | 5.31% | –
CCCNC(=O)NS(=O)(=O)c1ccc(Cl)cc1 | -3.26% | –
COc1ccc(Cc2nccc3cc(OC)c(OC)cc23)cc1OC | 2.28% | –
CC(=O)c1ccc(S(=O)(=O)NC(=O)NC2CCCCC2)cc1 | -18.3% | –
CCN(CC)CCOC(=O)c1ccc(N)cc1 | -1.92% | –
CC1=C(/C=C/C(C)=C/C=C/C(C)=C/C(=O)Nc2ccc(O)cc2)C(C)(C)CCC1 | -2.22% | –
Cc1cccc(C)c1OCC(C)N (centres undefined) | 0.313% | –
C[N+](C)(C)CCCCCC[N+](C)(C)C | – | inactive
CN(C)CCC(c1ccccc1)c1ccccn1 (centres undefined) | -2.72% | –
CCN(CC)CCNC(=O)c1ccc(N)cc1 | -19.4% | –
O=C1NCC2(CCN(CCc3ccccc3)CC2)O1 | -8.71% | –
O=C1NC(=O)C(c2ccccc2)(c2ccccc2)N1 | – | inactive
CC(=O)O[C@]1(C(C)=O)CC[C@H]2[C@@H]3C=C(Cl)C4=CC(=O)[C@@H]5C[C@@H]5[C@]4(C)[C@H]3CC[C@@]21C | 0.599% | –
O=c1c(-c2ccc(O)cc2)coc2cc(O)ccc12 | 21% | –
NC(N)=Nc1nc(CSCC/C(N)=N/S(N)(=O)=O)cs1 | -0.271% | –
CC(=O)N[C@@H](CS)C(=O)O | -7.51% | –
CC(=O)CCCCn1c(=O)c2c(ncn2C)n(C)c1=O | -6.62% | –
COC(=O)[C@@H]1[C@H]2C[C@H]3c4[nH]c5ccccc5c4CCN3C[C@@H]2CC[C@@H]1O | -10.8% | –
Clc1ccc(Cn2c(CN3CCCC3)nc3ccccc32)cc1 | -1.03% | –
NCCS | 3.14% | –
COc1cccc(-c2cc(=O)c3ccccc3o2)c1N | 2.6% | –
CC/C(=C(\c1ccccc1)c1ccc(OCCN(C)C)cc1)c1ccccc1 | -6.5% | –
CCN(CC)C(=O)c1ccc(O)c(OC)c1 | 6.22% | –
COc1ccccc1N1CCN(CCCNc2cc(=O)n(C)c(=O)n2C)CC1 | -1.96% | –
CCCCCN(C)CCC(O)(P(=O)(O)O)P(=O)(O)O | 3.84% | –
